Assay results as given in PubChem BioAssay.
Where “and” joins values, the source holds several entries; their conditions need not be identical. Equal entries are not always repeated. Unmarked numbers belong to inactive results.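 The calls were made as follows: active = z-score of at least 1.8 in each of two replicates, scored against plate mean and spread of sample wells; inactive = the rest.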

assay: viability rescue of complex I mutant cybrids, primary screen, cell-based, galactose medium, ATP luminescence (AID 1645843); details: complex I mutant cybrid cells, 72 h, hits give high values;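 also: positive z means more ATP and so rescue of galactose-driven cybrid death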

Compound | z-score
COC1C(OC(C)=O)CC(=O)OC(C)CC=CC=CC(O)C(C)CC(CC=O)C1OC1OC(C)C(OC2C[C@@](C)(OC(=O)CC(C)C)C(O)C(C)O2)C(N(C)C)C1O (some centres not stated) | -1.59
CCN1CCCC1CNC(=O)c1c(O)c(Cl)cc(Cl)c1OC (configuration not stated) | 0.65
CC1COc2c(C3(N)CC3)c(F)cc3c(=O)c(C(=O)O)cn1c23 (configuration not stated) | 0.395
CC1CC2C3CC(F)C4=CC(=O)C(Cl)=C[C@]4(C)[C@@]3(F)C(O)C[C@]2(C)[C@@]1(O)C(=O)CO (some centres not stated) | 0.895
CC1CCC2C(C)C(OC(=O)CCC(=O)O)OC3O[C@@]4(C)CCC1[C@]32OO4 (some centres not stated) | -1.79
COc1cc(CNC(=O)CCCCC=CC(C)C)ccc1O | 0.315
CC(C)(C)NC(=O)C1CCC2C3CCC4NC(=O)C=C[C@]4(C)C3CC[C@]12C (some centres not stated) | 0.345
CCCCC(=O)N(Cc1ccc(-c2ccccc2-c2nn[nH]n2)cc1)C(C(=O)O)C(C)C (configuration not stated) | 1.69
CC(=O)OC1CC2CCC3C(CC[C@@]4(C)C3CC([N+]3(C)CCCCC3)C4OC(C)=O)[C@@]2(C)CC1N1CCCCC1 (some centres not stated) | 0.43
C[C@]12CCC3c4ccc(O)cc4CCC3C1CCC2O (some centres not stated) | 0.465
CN1CCc2cc(Cl)c(O)cc2C(c2ccccc2)C1 (configuration not stated) | 0.39
CC1CC2C3CCC4=CC(=O)C=C[C@]4(C)[C@@]3(F)C(O)C[C@]2(C)C1C(=O)CO (some centres not stated) | 1.76
COc1cccc2c1C(=O)c1c(O)c3c(c(O)c1C2=O)C[C@@](O)(C(=O)CO)CC3OC1CC(N)C(O)C(C)O1 (some centres not stated) | -1.87 and -1.86
OCC1OC(n2cnc3c(NC4CCCC4)nc(Cl)nc32)C(O)C1O (configuration not stated) | 1.5
CC=CC(=O)N(CC)c1ccccc1C | 0.595
CC1=C(C(=O)O)N2C(=O)C(NC(=O)C(N)c3ccccc3)C2SC1 (configuration not stated) | 0.52
CC(C)OC(=O)CCCC=CCC1C(O)CC(O)C1CCC(O)CCc1ccccc1 (configuration not stated) | -1.17
OCC1OC(n2cnc3c(NC4CCCC4O)ncnc32)C(O)C1O (configuration not stated) | 0.73
COc1cc(C=Cc2ccc(O)cc2)cc(OC)c1 | -1.52

Compound | z-score
COc1ccc(CCCOc2cc(CCn3ccnc3)ccc2OC)cc1 | -1.33
NC(C(=O)NC1C(=O)N2C(C(=O)O)=C(Cl)CSC12)c1ccccc1 (configuration not stated) | 0.295
C[C@]12C=CC(=O)C=C1CCC1C2C(O)C[C@@]2(C)C1CC[C@]2(O)C(=O)COC(=O)CCC(=O)O (some centres not stated) | 1.77
CC#C[C@]1(O)CCC2C3CCC4=CC(=O)CCC4=C3C(c3ccc(N(C)C)cc3)C[C@@]21C (some centres not stated) | -0.035
COCc1c(C(C)C)nc(C(C)C)c(C=CC(O)CC(O)CC(=O)O)c1-c1ccc(F)cc1 (configuration not stated) | -1.86
COC(=O)C[C@](O)(CCCC(C)(C)O)C(=O)OC1C(OC)=C[C@]23CCCN2CCc2cc4c(cc2C13)OCO4 (some centres not stated) | -1.86
CCOC(=O)O[C@]1(C(=O)OCCl)CCC2C3CCC4=CC(=O)C=C[C@]4(C)C3C(O)C[C@@]21C (some centres not stated) | 0.71
Nc1ncnc2c1ncn2C1OC(CO)CC1O (configuration not stated) | -0.825
C=C1C(=CC=C2CCC[C@@]3(C)C2CCC3C(C)C=CC(O)C2CC2)CC(O)CC1O (some centres not stated) | -1.44
CC1CN(CCCn2c3ccccc3c3ccccc32)CC(C)N1 (configuration not stated) | -1.61
CC(C)(C)NC(=O)C1CC2CCCCC2CN1CC(O)C(Cc1ccccc1)NC(=O)C(CC(N)=O)NC(=O)c1ccc2ccccc2n1 (configuration not stated) | -1.52
O=C(OC1C(Oc2ccccc2COC(=O)C2(O)C=CCCC2=O)OC(CO)C(O)C1O)c1ccccc1 (configuration not stated) | -1.2
O=c1cnn(C2OC(CO)C(O)C2O)c(=O)[nH]1 (configuration not stated) | -0.74
O=C(OC1CC2CC3CC(C1)N2CC3=O)c1c[nH]c2ccccc12 (configuration not stated) | 0.88
COCC1=C(C(=O)OC(C)OC(=O)OC(C)C)N2C(=O)C(NC(=O)C(=NOC)c3csc(N)n3)C2SC1 (configuration not stated) | 0.625
C=CC1=C(C(=O)O)N2C(=O)C(NC(=O)C(=NO)c3csc(N)n3)C2SC1 (configuration not stated) | 0.13
CC(=O)[C@@]1(O)CCC2C3CC(C)C4=CC(=O)CC[C@]4(C)C3CC[C@@]21C (some centres not stated) | -0.04
C=CCc1ccccc1OCC(O)CN[C@]1(C)CCC[C@H](C(C)(C)NC(=O)CBr)C1 (some centres not stated) | -1.52
